Test results as given in PubChem BioAssay (Tox21).
Records with an inconclusive call do not appear. The source made the active and inactive calls. Unless noted, calls follow the shape of the dose curve; as a rule, active = well fitted curve in the direction sought with a large enough effect in the repeat runs; inconclusive = weak or mixed curves; inactive = no such curve, though single readings can be large; an effect the other way counts as inactive or inconclusive.

Legend:
[1] = biological target: Estrogen receptor (Homo sapiens) (UniProt P03372); experiment: qHTS assay to identify small molecule antagonists of the estrogen receptor alpha (ER-alpha) signaling pathway using the BG1 cell line in the presence of 0.1 nM 17-beta-estradiol (AID 1259244); conditions: VM7Luc4E2 (BG1) ERE-luciferase, antagonist mode, 0.1 nM E2, 22 h; series mostly up to 92.4 µM; also: nearly all actives have a fitted effect of over 50% in size
Estrogen receptor (Homo sapiens), sequence (P03372 whole entry, looked up): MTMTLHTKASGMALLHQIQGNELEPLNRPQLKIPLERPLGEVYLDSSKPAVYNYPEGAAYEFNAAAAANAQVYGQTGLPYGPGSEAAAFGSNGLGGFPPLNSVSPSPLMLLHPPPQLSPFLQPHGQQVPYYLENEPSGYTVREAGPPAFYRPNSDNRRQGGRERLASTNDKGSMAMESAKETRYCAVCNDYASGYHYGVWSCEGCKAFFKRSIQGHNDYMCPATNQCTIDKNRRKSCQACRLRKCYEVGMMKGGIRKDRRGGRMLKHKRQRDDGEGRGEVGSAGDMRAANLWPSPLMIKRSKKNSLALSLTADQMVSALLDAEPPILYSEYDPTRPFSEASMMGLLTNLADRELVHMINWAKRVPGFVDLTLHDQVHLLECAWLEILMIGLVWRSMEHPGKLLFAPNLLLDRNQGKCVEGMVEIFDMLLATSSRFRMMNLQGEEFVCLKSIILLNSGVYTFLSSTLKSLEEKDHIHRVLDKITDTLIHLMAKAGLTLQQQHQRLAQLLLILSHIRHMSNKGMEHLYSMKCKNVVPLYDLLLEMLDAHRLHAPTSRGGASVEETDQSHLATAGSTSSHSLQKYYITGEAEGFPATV
Procedure, shortened: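 Antagonist mode: compounds in DMSO are pinned onto VM7Luc4E2 reporter cells, 0.1 nM final 17beta-estradiol is added, and after 22 h at 37C luciferase luminescence is measured with ONE-Glo.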

[2] = qHTS assay to identify small molecule HDAC inhibitors (AID 1259364); conditions: HCT-116 HDAC-Glo I/II luminescence, 2 h; series mostly up to 92.4 µM;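 also: wild-type HCT-116 cells with endogenous class I/II HDAC activity; top concentration of the series differs between compounds; nearly all actives have a fitted effect of over 45% in size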
Procedure, shortened: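 Cells (HCT-116, wild type) are seeded at 1,500 per well, incubated overnight, treated with compound in DMSO for 2 hr, then developed with HDAC-Glo I/II reagent for 30 min at room temperature.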

[3] = qHTS assay to identify small molecule HDAC inhibitors - cell viability counter screen (AID 1259365); conditions: HCT-116 viability, CellTiter-Glo ATP luminescence, 2 h; series mostly up to 92.4 µM; also: nearly all actives have a fitted effect of over 50% in size
Procedure, shortened: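 Cytotoxicity was gauged in wild-type HCT-116 cells after a brief 2hr treatment with DMSO-dissolved compounds at 37C and 5% CO2, using CellTiter-Glo luminescence developed for 30min at room temperature.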

[4] = qHTS assay to identify small molecule agonists of the sonic hedgehog signaling (Shh) pathway - cell viability counter screen (AID 1259366); conditions: NIH/3T3 Gli1-Luc viability, CellTiter-Fluor, 24 h; series mostly up to 92.4 µM; also: nearly all actives have a fitted effect of over 50% in size
Procedure, shortened: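 Stable Gli1-Luc NIH/3T3 clone, 2,000 cells/well. Compound exposure 24hr at 37C. Read-out: CellTiter-Fluor fluorescence.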

[5] = qHTS assay to identify small molecule antagonists of the sonic hedgehog signaling (Shh) pathway - cell viability counter screen (AID 1259367); conditions: NIH/3T3 Gli1-Luc viability, CellTiter-Fluor, 24 h; series mostly up to 92.4 µM; also: nearly all actives have a fitted effect of over 55% in size
Procedure, shortened: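 Tox21 library chemicals were tested on a Gli1-Luc NIH/3T3 clone (2,000 cells/well) stimulated by conditioned medium; viability was quantified as fluorescence from CellTiter-Fluor reagent added at 23 hr.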

[6] = qHTS assay to identify small molecule antagonists of the sonic hedgehog signaling (Shh) pathway (AID 1259369; calls by dose curve; also: nearly all actives have a fitted effect of over 45% in size); conditions: NIH/3T3 Gli1-Luc reporter, Shh antagonist, luminescence 24 h; series mostly up to 92.4 µM
Procedure, shortened: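 Cells are plated and held 4hr at 37 C, compounds (DMSO) are pinned in, conditioned medium is added to stimulate the pathway, and after 24hr luciferase reagent is added for 30min before luminescence is read.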

[7] = biological target: Estrogen receptor beta (Homo sapiens) (UniProt Q92731); experiment: qHTS assay to identify small molecule agonists of the estrogen receptor beta (ER-beta) signaling pathway (AID 1259377; active = well fitted activation curve with a large enough effect in the signal ratio in the repeat runs, not every such curve was filed as active; the % refers to the signal ratio); conditions: ER-beta-UAS-bla HEK293T, beta-lactamase FRET ratio, 16 h; series mostly up to 92.4 µM
Estrogen receptor beta (Homo sapiens), sequence (Q92731 whole entry, looked up): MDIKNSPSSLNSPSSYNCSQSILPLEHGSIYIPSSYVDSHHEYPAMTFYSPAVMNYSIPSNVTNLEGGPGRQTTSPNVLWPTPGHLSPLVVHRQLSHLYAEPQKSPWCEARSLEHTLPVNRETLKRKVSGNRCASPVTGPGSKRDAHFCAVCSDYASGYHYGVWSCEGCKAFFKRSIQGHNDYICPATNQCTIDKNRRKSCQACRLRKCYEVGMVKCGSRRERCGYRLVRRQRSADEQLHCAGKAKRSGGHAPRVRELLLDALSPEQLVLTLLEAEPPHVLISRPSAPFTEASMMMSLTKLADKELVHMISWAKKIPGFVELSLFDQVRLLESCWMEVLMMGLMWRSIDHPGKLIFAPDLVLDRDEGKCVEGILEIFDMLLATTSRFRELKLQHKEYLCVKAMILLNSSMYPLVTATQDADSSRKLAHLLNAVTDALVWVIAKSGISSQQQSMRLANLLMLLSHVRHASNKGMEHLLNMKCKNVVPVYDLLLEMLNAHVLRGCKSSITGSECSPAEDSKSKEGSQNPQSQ
Procedure, shortened: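 Measured by fluorescence intensity from a B/G FRET beta-lactamase substrate (2 h, room temperature) in ER-beta-UAS-bla HEK293T cells treated with DMSO-dissolved compounds for 16 hr at 37C and 5% CO2.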

[8] = biological target: Estrogen receptor beta (Homo sapiens) (UniProt Q92731); experiment: qHTS assay to identify small molecule antagonists of the estrogen receptor beta (ER-beta) signaling pathway (AID 1259378; active = well fitted inhibition curve with a large enough effect in the signal ratio in the repeat runs, not every such curve was filed as active; the % refers to the signal ratio); conditions: ER-beta-UAS-bla HEK293T, beta-lactamase FRET ratio, 16 h; series mostly up to 92.4 µM
Procedure, shortened: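 ER-beta-UAS-bla HEK293T cells in 2% charcoal-stripped FBS medium treated with compound plus 1nM final 17-beta-estradiol for 16 hr at 37C. Beta-lactamase reporter read by FRET substrate fluorescence after 2 hours at room temperature.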

[9] = qHTS assay to identify small molecule agonists of the androgen receptor (AR) signaling pathway in the presence of an antagonist - cell viability counter screen (AID 1259379); conditions: MDA-kb2 viability, CellTiter-Fluor, 16 h; series mostly up to 92.4 µM;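 also: MDA-kb2 human breast cancer cells carrying an MMTV luciferase reporter; nearly all actives have a fitted effect of over 25% in size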
Procedure, shortened: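 Cytotoxicity is assessed by CellTiter-Fluor in MDA-kb2 cells carrying an MMTV-driven luciferase reporter. Cells receive 3.0uM nilutamide plus compounds at 15 concentrations and incubate 16 hr at 37C without CO2 before fluorescence reading.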

[10] = qHTS assay to identify small molecule antagonists of the estrogen receptor beta (ER-beta) signaling pathway - cell viability counter screen (AID 1259382); conditions: ER-beta-UAS-bla HEK293T viability, CellTiter-Glo luminescence, 16 h; series mostly up to 92.4 µM; also: nearly all actives have a fitted effect of over 55% in size
Procedure, shortened: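 Cytotoxicity counter screen multiplexed with the beta-lactamase antagonist assay: GripTite HEK293T ER-beta-bla cells were treated 16 hr with test chemicals in the presence of 1nM 17-beta-estradiol, and viability was measured by CellTiter-Glo.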

[11] = biological target: Estrogen receptor (Homo sapiens) (UniProt P03372); experiment: qHTS assay to identify small molecule agonists of the estrogen receptor alpha (ER-alpha) signaling pathway in the presence of an antagonist (AID 1259383; calls by dose curve; also: top concentration of the series differs between compounds; nearly all actives have a fitted effect of over 15% in size); conditions: VM7Luc4E2 cells, ERE-luciferase, +ICI-182,780, 22 h; series mostly up to 92.4 µM
Procedure, shortened: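 Agonist-mode confirmation in the presence of the ER antagonist ICI-182,780 at 10.0nM final. Breast-derived VM7Luc4E2 reporter cells were exposed to compounds for 22hr, and ERE-driven luciferase was quantified by luminescence.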

[12] = qHTS assay to identify small molecule agonists or antagonists of the thyroid stimulating hormone receptor (TSHR) signaling pathway - wild type cell line counter screen (AID 1259384; calls by dose curve); conditions: HEK293 wild type, cAMP HTRF counter-screen; series mostly up to 92.4 µM
Procedure, shortened: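 Wild-type Hek293 cells, 800/well, 18 h at 37C, then compound with Ro20-1724 for 30 min RT. cAMP by HTRF (cAMP-d2/anti-cAMP cryptate), 1 h RT, fluorescence read. 15 concentrations, triplicates.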

[13] = biological target: Thyrotropin receptor (Homo sapiens) (UniProt P16473); experiment: qHTS assay to identify small molecule antagonists of the thyroid stimulating hormone receptor (TSHR) signaling pathway (AID 1259385; calls by dose curve; also: nearly all actives have a fitted effect of over 20% in size); conditions: TSHR-HEK293 cAMP HTRF, TSH-stimulated antagonist mode; series mostly up to 92.4 µM
Thyrotropin receptor (Homo sapiens), sequence (P16473 whole entry, looked up): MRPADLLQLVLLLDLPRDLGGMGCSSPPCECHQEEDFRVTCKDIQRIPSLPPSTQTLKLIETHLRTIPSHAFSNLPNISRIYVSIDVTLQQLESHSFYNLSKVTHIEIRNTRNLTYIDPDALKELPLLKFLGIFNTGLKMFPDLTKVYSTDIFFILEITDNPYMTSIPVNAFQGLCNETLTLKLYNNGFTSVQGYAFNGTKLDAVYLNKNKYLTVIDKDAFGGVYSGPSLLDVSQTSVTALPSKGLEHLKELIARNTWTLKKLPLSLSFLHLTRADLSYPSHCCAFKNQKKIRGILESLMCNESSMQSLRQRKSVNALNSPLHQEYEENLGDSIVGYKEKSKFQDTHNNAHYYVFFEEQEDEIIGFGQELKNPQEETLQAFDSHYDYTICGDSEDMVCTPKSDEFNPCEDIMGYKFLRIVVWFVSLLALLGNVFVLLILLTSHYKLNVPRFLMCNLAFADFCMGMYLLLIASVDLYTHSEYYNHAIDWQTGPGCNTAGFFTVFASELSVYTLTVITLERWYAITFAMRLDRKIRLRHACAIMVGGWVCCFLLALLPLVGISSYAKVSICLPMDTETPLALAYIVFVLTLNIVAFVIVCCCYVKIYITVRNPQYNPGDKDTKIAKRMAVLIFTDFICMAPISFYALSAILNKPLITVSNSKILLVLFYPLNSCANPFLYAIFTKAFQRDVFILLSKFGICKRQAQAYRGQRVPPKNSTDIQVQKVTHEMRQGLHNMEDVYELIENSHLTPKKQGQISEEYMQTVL
Procedure, shortened: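 TSHR-HEK293 cells (800/well) plated 18 h, then compounds with Ro20-1724 and TSH at 1.5 ng/mL final, 30 min at room temperature. cAMP quantified by HTRF (cAMP-d2/anti-cAMP-cryptate, 1 h); 15 concentrations in triplicate.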

[14] = qHTS assay to identify small molecule agonists of the estrogen receptor alpha (ER-alpha) signaling pathway in the presence of an antagonist - cell viability counter screen (AID 1259386); conditions: VM7Luc4E2 viability, CellTiter-Fluor fluorescence, 22 h; series mostly up to 92.4 µM;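 also: cells exposed to compounds for 22 h at 37 °C before the viability read; nearly all actives have a fitted effect of over 30% in size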
Procedure, shortened: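 Cytotoxicity was measured in parallel with the ERE-luciferase agonist screen, in the same wells. The cells were VM7Luc4E2, which endogenously express ER-alpha, and treatment was with compounds plus 10.0nM ICI-182,780 for 22hr.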

[15] = biological target: Progesterone receptor (Homo sapiens) (UniProt P06401); experiment: qHTS assay to identify small molecule antagonists of the progesterone receptor (PR) signaling pathway (AID 1346795; active = well fitted inhibition curve with a large enough effect in the signal ratio in the repeat runs, not every such curve was filed as active; the % refers to the signal ratio); conditions: PR-UAS-bla HEK293T, beta-lactamase FRET ratio, 16 h; series mostly up to 92.4 µM
Progesterone receptor (Homo sapiens), sequence (P06401 whole entry, looked up): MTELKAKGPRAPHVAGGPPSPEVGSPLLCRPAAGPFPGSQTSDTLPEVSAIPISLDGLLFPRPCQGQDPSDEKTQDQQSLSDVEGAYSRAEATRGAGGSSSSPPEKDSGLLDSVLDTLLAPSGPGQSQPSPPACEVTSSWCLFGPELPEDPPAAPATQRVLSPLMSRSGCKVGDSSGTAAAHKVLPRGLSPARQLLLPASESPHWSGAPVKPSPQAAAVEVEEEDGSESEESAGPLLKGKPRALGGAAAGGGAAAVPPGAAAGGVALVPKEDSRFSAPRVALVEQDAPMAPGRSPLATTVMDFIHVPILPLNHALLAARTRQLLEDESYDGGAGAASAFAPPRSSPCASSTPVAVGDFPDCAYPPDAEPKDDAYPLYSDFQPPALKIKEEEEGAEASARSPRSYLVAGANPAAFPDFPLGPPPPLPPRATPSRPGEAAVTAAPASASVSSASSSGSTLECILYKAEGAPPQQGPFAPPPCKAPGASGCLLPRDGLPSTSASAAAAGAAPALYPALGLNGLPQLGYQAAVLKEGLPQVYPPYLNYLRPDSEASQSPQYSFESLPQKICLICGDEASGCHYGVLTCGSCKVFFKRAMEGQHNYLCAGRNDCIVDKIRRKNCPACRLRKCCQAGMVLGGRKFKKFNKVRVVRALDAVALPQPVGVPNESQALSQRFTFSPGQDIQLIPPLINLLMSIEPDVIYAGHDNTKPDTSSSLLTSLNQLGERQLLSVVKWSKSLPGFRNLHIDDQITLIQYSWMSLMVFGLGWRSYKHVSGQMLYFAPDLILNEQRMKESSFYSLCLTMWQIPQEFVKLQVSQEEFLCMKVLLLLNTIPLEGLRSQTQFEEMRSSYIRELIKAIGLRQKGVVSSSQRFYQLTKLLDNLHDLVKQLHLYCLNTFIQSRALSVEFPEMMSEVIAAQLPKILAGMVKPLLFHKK
Procedure, shortened: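 After 6 hr plating at 37C in 2% stripped-serum medium, PR-UAS-bla HEK293T cells got compounds, then 1 nM R5020. Sixteen hours later, LiveBLAzer substrate was applied for 2 hr at room temperature and fluorescence was recorded.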

[16] = qHTS assay to identify small molecule agonists of the estrogen receptor beta (ER-beta) signaling pathway - cell viability counter screen (AID 1259380); conditions: ER-beta-bla HEK293T viability, CellTiter-Glo luminescence, 16 h; series mostly up to 92.4 µM; also: nearly all actives have a fitted effect of over 30% in size
Procedure, shortened: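 Cytotoxicity is measured in parallel with the reporter screen: after 16 hr compound exposure at 37C and a 2 hr LiveBLAzer step, CellTiter-Glo is added to the same ER-beta-UAS-bla HEK293T wells and luminescence read after 30 min.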

[17] = biological target: Androgen receptor (Homo sapiens) (UniProt P10275); experiment: qHTS assay to identify small molecule agonists of the androgen receptor (AR) signaling pathway in the presence of an antagonist (AID 1259381; calls by dose curve; also: nearly all actives have a fitted effect of over 15% in size); conditions: MDA-kb2 MMTV-luciferase, AR agonist + nilutamide, 16 h; series mostly up to 92.4 µM
Androgen receptor (Homo sapiens), sequence (P10275 whole entry, looked up): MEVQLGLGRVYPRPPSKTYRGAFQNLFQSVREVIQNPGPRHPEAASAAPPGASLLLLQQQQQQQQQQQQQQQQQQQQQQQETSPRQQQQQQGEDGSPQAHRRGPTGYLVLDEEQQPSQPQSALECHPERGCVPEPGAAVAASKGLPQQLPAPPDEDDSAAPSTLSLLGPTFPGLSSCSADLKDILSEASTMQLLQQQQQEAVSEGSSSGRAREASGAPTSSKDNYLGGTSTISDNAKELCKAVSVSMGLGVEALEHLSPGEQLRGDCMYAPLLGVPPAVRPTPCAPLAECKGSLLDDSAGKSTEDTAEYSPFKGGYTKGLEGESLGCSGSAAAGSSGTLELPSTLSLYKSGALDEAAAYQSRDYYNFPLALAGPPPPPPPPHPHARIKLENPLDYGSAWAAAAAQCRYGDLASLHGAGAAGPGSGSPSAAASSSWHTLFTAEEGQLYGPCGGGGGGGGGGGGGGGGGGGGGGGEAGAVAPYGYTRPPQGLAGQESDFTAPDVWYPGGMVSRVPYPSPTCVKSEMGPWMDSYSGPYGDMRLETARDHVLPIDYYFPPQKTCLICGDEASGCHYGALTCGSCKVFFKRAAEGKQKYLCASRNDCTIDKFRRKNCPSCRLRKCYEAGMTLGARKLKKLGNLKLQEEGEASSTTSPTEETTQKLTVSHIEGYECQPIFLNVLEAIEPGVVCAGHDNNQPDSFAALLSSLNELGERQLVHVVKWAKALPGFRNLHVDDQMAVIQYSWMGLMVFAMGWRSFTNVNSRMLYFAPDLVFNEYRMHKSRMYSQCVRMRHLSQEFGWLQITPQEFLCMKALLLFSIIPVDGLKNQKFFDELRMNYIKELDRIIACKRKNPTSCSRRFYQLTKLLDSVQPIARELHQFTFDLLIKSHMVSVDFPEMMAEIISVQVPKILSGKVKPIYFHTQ
Procedure, shortened: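 Agonist-mode confirmation screen: human MDA-kb2 cells stably expressing luciferase under an MMTV promoter bearing AR and GR response elements, co-treated with 3.0uM nilutamide (final). Luminescence measured after 16hr compound incubation.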

[18] = biological target: Progesterone receptor (Homo sapiens) (UniProt P06401); experiment: qHTS assay to identify small molecule agonists of the progesterone receptor (PR) signaling pathway (AID 1346784; calls by dose curve; also: nearly all actives have a fitted effect of over 30% in size); conditions: PR-UAS-bla HEK293T, beta-lactamase FRET ratio, 16 h; series mostly up to 92.4 µM
Procedure, shortened: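 The screen uses PR-UAS-bla HEK 293T cells in charcoal-stripped serum (2%). Compounds are applied for 16 hr at 37C after a 6 hr pre-incubation, and reporter activity is detected with a FRET beta-lactamase substrate after 2 hr at room temperature.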

[19] = qHTS assay to identify small molecule agonists of the sonic hedgehog signaling (Shh) pathway (AID 1259368; calls by dose curve;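 also: NIH/3T3-derived 3T3Gli1-Luc cells carrying a stable Gli1-driven firefly luciferase reporter; nearly all actives have a fitted effect of over 15% in size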); conditions: NIH/3T3 Gli1-Luc reporter, luciferase, 24 h, hits give high values; series mostly up to 92.4 µM
Procedure, shortened: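 Cells of a mouse NIH/3T3 clone stably expressing luciferase under the Gli1 transcriptional response element are exposed to test chemicals for 24 hr at 37 C. Pathway activation is detected as a rise in luminescence.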
% is scaled to controls: 0 for no effect and ±100 for the full control effect.

Cc1occc1S
inactive: Potency [1] | Potency [2] | outcome [3] | Potency [4] | Potency [5] | Potency [6] | Potency [7] | Potency [8] | Potency [9] | Potency [10] | Potency [11] | Potency [12] | Potency [13] | Potency [14] | Potency [15]

O=C(NS(=O)(=O)/C=C/c1cccs1)c1ccc(F)cc1Br
inactive: Potency [1] | Potency [2] | outcome [3] | Potency [4] | Potency [6] | Potency [9] | Potency [16] | Potency [17] | Potency [10] | Potency [11] | Potency [14] | outcome [18] | Potency [15]

N[C@H]1C(O)O[C@H](CO)[C@H](O)[C@@H]1O (some centres undefined)
inactive: Potency [1] | Potency [2] | outcome [3] | Potency [4] | Potency [5] | Potency [6] | Potency [7] | Potency [8] | Potency [9] | Potency [16] | Potency [17] | Potency [10] | Potency [11] | Potency [12] | Potency [13] | Potency [14] | outcome [18] | Potency [15]

CC(C)c1ccc2c(C(C)C)cc(C(C)C)c(S(=O)(=O)O)c2c1
inactive: Potency [1] | Potency [2] | outcome [3] | Potency [4] | Potency [5] | Potency [6] | Potency [9] | Potency [17] | Potency [10] | Potency [11] | Potency [12] | Potency [13] | Potency [14] | Potency [15]

O=C(CCN1CCN2CCCC2C1)N1c2ccccc2Sc2ccc(Cl)cc21 (centres undefined)
inactive: activity change, negative = inhibition [1] 3.86% [at 19 µM] | activity change, negative = cytotoxicity [3] -2.44% [at 19 µM] | activity change [19] -0.0401% [at 18.9 µM] | activity change, negative = inhibition [6] -18.5% [at 19 µM] | activation [7] -2.5% [at 19 µM] | activity, negative = inhibition [8] -12.6% [at 19 µM] | activity change, negative = cytotoxicity [9] -7.38% [at 19 µM] | activity change, negative = cytotoxicity [16] -14.2% [at 19 µM] | activation [17] -1.48% [at 19 µM] | activity change, negative = cytotoxicity [10] -9.75% [at 19 µM] | activation [11] -1.43% [at 19 µM] | cAMP activity change [12] -1.23% [at 18.9 µM, hits give high values] | activation [18] -2.53% [at 19 µM] | activity change, negative = inhibition [15] -10.4% [at 18.9 µM]

COC(Cc1ccccc1)OC
inactive: Potency [1] | Potency [2] | Potency [4] | Potency [5] | outcome [19] | Potency [6] | Potency [9] | Potency [16] | Potency [10] | Potency [11] | Potency [13] | Potency [14] | Potency [15]

CC1=CCC(C(C)C)C=C1 (centres undefined)
inactive: Potency [1] | Potency [2] | Potency [4] | Potency [5] | outcome [19] | Potency [6] | Potency [9] | Potency [16] | Potency [10] | Potency [11] | Potency [14] | Potency [15]
